Results: ChEMBL document CHEMBL3988442, “University of Dundee, Small-Polar-MMV Screening Library” (2021)
For some of these results: Results with a measured potency or affinity are listed apart.

Legend:
Design in all cases: scale not given: direction of the effect not stated beside the values
[1] = molecular target: Protein translocase subunit SecA (Escherichia coli (strain K12)) (UniProt P10408); assay: Assay to Identify E. coli SecA ATPase Inhibitors; type: functional; settings: 30 µM
[2] = molecular target: T1, Ubiquitin-activating enzyme e1, putative (Leishmania donovani (strain BPK282A1)) (UniProt E9BSI1); assay: Leishmania donovani Ubiquitin Activating Enzyme (LdE1); type: functional; settings: 30 µM
T1 sequence (whole entry): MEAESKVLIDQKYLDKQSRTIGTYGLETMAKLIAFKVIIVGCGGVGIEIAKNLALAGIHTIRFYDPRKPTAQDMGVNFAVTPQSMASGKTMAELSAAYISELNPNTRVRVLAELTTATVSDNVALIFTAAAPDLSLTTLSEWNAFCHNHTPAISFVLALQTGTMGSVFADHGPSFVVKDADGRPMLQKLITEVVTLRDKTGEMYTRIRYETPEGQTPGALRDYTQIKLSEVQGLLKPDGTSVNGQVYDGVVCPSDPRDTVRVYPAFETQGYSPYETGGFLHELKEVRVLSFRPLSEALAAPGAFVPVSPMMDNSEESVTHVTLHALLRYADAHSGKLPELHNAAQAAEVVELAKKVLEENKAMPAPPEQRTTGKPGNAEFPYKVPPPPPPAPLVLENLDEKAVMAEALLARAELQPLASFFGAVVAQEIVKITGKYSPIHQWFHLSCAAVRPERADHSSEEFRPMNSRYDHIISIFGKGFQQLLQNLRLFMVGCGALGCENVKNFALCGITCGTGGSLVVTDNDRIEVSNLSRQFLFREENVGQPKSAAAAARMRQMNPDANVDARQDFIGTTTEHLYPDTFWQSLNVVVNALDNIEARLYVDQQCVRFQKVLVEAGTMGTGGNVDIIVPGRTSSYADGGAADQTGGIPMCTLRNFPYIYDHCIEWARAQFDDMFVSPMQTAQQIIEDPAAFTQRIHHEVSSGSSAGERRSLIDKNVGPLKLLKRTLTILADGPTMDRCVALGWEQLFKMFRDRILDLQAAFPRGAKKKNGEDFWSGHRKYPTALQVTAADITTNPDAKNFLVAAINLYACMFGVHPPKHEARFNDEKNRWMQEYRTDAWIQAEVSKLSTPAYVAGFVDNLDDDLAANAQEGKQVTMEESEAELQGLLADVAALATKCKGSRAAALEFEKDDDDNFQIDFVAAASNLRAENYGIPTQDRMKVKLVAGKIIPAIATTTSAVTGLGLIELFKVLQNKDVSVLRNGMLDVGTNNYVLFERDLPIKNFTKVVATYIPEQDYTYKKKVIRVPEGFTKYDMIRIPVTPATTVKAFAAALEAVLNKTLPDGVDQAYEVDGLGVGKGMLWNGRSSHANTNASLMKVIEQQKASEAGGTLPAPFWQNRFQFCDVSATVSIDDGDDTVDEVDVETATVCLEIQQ

[3] = molecular target: T2, Aspartate--tRNA(Asp/Asn) ligase (Mycobacterium tuberculosis (strain ATCC 25618 / H37Rv)) (UniProt P9WFW3); assay: Assay for Asp RNA synthetase-1 from Mycobacterium tuberculosis; type: functional; settings: 30 µM; note: in the data most compounds retested in dose-response had high values
T2 sequence (whole entry): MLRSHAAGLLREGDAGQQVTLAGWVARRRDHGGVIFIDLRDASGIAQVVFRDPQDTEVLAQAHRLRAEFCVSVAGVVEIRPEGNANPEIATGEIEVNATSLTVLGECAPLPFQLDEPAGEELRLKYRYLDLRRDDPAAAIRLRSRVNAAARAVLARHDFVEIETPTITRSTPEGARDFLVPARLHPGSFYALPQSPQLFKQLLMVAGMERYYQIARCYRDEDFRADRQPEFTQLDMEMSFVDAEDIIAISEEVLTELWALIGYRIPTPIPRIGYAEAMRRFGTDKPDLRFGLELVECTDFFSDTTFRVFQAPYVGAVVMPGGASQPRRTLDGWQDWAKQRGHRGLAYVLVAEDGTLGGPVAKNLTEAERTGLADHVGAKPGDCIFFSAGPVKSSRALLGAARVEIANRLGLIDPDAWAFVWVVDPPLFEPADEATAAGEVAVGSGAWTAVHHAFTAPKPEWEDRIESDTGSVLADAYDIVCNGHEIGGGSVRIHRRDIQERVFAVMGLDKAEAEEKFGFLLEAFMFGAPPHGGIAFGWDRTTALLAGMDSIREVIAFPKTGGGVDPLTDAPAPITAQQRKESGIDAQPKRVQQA

[4] = molecular target: AMP-activated protein kinase, AMPK (Homo sapiens) (UniProt P54646+O43741+P54619+Q9UGJ0+Q9Y478+Q13131+Q9UGI9); assay: AMP-dependent Kinase enzyme assay. An in vitro enzyme assay that detects ADP turnover that is directly proportional to AMPK activity. This uses naive AMPK that is activated during the assay with MK-8722; type: functional; settings: 30 µM
[5] = molecular target: Sialic acid-binding Ig-like lectin 9 (Homo sapiens) (UniProt Q9Y336); assay: Hs-Siglec9 ALPHAscreen SOP 20170721; settings: 10 µM
Chain of Sialic acid-binding Ig-like lectin 9 (Homo sapiens) (Q9Y336 whole entry): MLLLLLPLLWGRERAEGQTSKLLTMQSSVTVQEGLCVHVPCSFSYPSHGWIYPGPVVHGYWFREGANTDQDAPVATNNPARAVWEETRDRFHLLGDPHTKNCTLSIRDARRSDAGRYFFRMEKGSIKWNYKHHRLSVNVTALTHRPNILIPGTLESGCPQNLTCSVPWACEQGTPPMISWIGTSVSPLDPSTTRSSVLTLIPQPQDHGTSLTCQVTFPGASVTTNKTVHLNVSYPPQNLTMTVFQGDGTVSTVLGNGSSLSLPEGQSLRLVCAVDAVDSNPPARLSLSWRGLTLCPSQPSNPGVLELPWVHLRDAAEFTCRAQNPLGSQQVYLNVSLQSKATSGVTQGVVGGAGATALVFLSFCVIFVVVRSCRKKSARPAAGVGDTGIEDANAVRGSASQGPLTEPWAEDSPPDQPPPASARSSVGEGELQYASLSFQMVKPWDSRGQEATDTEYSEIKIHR

Trypanosoma cruzi = assay: Trypanosoma cruzi phosphomannomutase and mannose-1-phosphate guanylyltransferase assay; type: functional; settings: 10 µM
[6] = molecular target: T3, Arginase-2, mitochondrial (Homo sapiens) (UniProt P78540); assay: in vitro enzyme assay to detect the production of urea directly proportional to the activity of Arginase II; type: functional; settings: 33.3 µM; note: in the data most compounds retested in dose-response had high values
T3 sequence (whole entry): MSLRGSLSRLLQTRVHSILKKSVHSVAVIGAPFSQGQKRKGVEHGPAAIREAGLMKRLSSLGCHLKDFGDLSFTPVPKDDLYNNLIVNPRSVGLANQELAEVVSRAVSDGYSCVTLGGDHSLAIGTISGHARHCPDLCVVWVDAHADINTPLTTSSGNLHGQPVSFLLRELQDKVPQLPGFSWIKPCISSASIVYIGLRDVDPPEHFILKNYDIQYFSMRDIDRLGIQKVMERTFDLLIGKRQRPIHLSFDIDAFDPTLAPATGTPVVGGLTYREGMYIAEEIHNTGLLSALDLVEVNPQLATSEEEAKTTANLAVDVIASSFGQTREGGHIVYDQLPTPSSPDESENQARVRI

[7] = molecular target: T4, Proteasome subunit beta (Trypanosoma cruzi) (UniProt O96673); assay: Trypanosoma cruzi proteasome chymotrypsin-like activity (TcProtChymo) assay.; note: in the data most compounds retested in dose-response had high values; type: functional; settings: 9.37 µM
T4 sequence (whole entry): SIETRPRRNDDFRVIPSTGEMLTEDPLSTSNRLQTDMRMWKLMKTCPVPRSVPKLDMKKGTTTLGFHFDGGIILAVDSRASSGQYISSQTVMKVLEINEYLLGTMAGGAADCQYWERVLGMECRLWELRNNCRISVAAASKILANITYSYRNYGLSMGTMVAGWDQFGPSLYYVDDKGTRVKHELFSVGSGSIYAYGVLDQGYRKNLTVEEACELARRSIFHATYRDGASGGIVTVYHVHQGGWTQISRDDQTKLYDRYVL

Homo sapiens = species on record: Homo sapiens; assay: To identify inhibition of the IFN signalling (Jak-Stat) pathway via expression of an eGFP reporter gene under the control of an IFN-stimulated response element (ISRE) containing MxA promoter.; type: functional; settings: 30 µM
[8] = molecular target: Shiga toxin 2 (Escherichia coli O157:H7) (UniProt P09385+P09386); assay: E. coli 0.157:H7 Shiga Toxin SOP - stx2 screening assay; type: functional; settings: 30 µM
[9] = molecular target: T5, Tyrosyl-tRNA synthetase, putative (Trypanosoma cruzi (strain CL Brener)) (UniProt Q4DSP6); assay: Trypanosoma cruzi tyrosyl tRNA synthetase (TcYRS) _High Tyrosine SOP; type: functional; settings: 30 µM; note: in the data most compounds retested in dose-response had high values
T5 sequence (whole entry): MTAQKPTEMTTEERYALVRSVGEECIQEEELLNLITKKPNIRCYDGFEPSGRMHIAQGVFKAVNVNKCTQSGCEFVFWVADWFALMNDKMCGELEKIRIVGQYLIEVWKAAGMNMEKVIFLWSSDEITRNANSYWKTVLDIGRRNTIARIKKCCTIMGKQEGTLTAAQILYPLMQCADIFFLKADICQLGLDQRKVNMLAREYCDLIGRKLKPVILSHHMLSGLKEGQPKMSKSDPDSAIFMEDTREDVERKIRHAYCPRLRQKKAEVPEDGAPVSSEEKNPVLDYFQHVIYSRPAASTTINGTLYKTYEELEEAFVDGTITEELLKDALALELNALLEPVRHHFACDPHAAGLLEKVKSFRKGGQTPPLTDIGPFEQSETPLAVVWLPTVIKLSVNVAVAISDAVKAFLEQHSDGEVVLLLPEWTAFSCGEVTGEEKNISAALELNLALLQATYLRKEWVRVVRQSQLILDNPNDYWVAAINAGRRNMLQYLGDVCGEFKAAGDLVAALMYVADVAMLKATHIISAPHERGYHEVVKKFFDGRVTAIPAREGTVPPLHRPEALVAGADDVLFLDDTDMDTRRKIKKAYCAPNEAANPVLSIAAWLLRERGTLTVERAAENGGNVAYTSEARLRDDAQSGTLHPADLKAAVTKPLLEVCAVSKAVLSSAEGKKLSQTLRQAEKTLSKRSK

[10] = molecular target: T5, Tyrosyl-tRNA synthetase, putative (Trypanosoma cruzi (strain CL Brener)); assay: Trypanosoma cruzi tyrosyl tRNA synthetase (TcYRS) SOP; type: functional; settings: 30 µM
[11] = molecular target: Chromo domain-containing protein 1 (Saccharomyces cerevisiae (strain ATCC 204508 / S288c) (Baker's yeast)) (UniProt P32657); assay: ScCHD-1 Enzyme Inhibition Assay; type: functional; settings: 30 µM; note: in the data most compounds retested in dose-response had high values
Chain of Chromo domain-containing protein 1 (Saccharomyces cerevisiae (strain ATCC 204508 / S288c) (Baker's yeast)) (P32657 whole entry, the tested form may be a part): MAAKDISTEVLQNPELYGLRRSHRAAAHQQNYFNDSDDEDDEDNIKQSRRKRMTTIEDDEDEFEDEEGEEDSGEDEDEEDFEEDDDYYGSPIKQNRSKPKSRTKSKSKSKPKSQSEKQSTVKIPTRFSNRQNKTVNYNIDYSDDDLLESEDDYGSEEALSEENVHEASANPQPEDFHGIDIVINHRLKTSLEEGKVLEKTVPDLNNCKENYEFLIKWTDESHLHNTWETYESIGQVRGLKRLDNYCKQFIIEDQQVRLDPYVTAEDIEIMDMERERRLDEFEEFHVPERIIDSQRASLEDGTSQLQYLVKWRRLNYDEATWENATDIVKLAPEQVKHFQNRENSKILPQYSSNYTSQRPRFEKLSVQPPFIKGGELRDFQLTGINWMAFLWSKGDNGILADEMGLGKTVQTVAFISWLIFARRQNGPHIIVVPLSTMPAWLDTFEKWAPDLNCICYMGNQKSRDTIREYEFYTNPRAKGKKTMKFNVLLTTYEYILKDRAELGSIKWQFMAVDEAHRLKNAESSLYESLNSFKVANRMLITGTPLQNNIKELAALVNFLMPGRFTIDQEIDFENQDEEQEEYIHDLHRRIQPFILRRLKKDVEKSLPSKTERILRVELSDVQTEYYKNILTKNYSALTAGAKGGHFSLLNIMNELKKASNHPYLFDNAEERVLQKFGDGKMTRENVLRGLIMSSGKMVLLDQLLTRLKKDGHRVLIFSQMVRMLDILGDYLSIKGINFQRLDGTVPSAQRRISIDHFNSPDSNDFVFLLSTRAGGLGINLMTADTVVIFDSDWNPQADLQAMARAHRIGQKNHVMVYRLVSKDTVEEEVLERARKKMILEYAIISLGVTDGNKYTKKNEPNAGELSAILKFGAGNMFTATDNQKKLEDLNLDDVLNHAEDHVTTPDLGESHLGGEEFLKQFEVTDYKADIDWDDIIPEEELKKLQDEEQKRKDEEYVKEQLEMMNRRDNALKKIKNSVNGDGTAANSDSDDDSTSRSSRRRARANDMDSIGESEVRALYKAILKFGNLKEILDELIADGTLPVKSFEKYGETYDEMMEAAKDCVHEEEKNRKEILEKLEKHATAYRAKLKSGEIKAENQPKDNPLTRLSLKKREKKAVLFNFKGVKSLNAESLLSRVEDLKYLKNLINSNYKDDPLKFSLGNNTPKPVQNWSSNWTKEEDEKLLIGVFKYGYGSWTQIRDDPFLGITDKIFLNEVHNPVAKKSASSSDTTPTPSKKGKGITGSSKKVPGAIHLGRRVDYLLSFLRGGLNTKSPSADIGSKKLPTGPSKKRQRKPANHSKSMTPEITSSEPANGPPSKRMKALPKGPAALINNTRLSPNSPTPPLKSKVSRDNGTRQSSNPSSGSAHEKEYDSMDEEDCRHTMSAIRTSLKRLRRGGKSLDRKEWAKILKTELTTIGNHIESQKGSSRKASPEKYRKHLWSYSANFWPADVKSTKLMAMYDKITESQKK

Chain of Protein translocase subunit SecA (Escherichia coli (strain K12)) (P10408 whole entry): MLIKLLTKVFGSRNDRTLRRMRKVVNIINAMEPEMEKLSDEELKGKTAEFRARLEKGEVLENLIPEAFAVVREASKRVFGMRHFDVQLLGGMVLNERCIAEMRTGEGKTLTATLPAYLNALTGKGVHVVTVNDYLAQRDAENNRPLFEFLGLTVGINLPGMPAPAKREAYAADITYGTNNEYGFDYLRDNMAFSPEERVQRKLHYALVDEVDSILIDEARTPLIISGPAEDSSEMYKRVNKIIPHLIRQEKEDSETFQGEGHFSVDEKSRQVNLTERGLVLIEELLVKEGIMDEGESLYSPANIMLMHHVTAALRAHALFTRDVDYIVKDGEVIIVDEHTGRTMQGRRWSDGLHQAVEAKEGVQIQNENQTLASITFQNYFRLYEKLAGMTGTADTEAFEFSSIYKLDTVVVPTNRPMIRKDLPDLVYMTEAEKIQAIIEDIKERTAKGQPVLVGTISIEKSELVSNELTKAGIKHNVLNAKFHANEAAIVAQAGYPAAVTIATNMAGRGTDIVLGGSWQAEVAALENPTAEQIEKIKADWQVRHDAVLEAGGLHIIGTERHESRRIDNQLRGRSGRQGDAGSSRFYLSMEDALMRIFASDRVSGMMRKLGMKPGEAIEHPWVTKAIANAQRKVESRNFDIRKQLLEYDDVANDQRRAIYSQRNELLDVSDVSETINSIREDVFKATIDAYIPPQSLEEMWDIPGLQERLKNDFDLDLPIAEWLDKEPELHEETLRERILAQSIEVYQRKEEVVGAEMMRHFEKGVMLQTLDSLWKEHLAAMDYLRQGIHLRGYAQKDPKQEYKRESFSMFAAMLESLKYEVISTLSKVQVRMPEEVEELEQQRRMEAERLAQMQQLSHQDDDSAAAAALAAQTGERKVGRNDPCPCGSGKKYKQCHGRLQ

SMILES | Percent Effect [1] [%] | Percent Effect [2] [%] | Percent Effect [3] [%] | Percent Effect [4] [%] | Percent Effect [5] [%] | Percent Effect (Trypanosoma cruzi) [%] | Percent Effect [6] [%] | Percent Effect [7] [%] | Percent Effect (Homo sapiens) [%] | Percent Effect [8] [%] | Percent Effect [9] [%] | Percent Effect [10] [%] | Percent Effect [11] [%]
COc1cc(CNCC(O)c2ccc(C)cc2)cc2c1OCCO2 (stereo not given) | -5.58 | 24.3 | -2.36 | 11 | 14.6 | 2.32 | -3.88 | 16.3 | 8.18 | -34.2 | 6.93 | 18.3 | -6.66
CO[C@H]1CCN(Cc2ccccn2)[C@@H]2CN(Cc3ccco3)C[C@H]12 | -4.75 | 9.33 | -1.34 | 0.435 | 4.87 | -3.34 | 2.64 | 17.7 | -12.9 | -18.4 | 9.52 | 15.4 | -1.8
Cc1ncccc1OCC(=O)N1CCN[C@H]2CS(=O)(=O)C[C@H]21 | -6.4 | 10.8 | 7.97 | -4.66 | 0.713 | 0.489 | 4.71 | 14.2 | -4.73 | 11.7 | 9.68 | 18.5 | -1.55
c1cncc(COC[C@H]2CC[C@H]3[C@H](CCN3Cc3cccs3)O2)c1 | -1.85 | 13.3 | 6.9 | 3.86 | 2.88 | -0.197 | 3.5 | 22.8 | 3.65 | -13.6 | 7.45 | 14.1 | -5.4
Fc1cnc(N2CCO[C@H]3CN(CC4CCCC4)C[C@H]32)nc1 | -2.09 | 21.3 | -4.57 | -6.38 | -0.399 | 3.48 | -60 | 3.93 | -7.5 | -12.1 | 3.12 | 2.5 | -13.4
COc1ccc2c(ccn2CCN)c1 | -4.08 | -49.3 | -3.77 | -2.79 | 5.94 | -0.982 | 0.176 | 6.65 | 19 | -17.9 | 7.41 | 10.3 | -4.41
O=C(Cc1csc(-c2ccco2)n1)N1CCN(CCO)CC1 | 0.294 | 1.27 | -0.16 | 8.43 | 2.75 | 0.308 | 8.39 | 5.49 | 11.1 | -23.6 | 3.12 | 5.06 | -4.16
Cc1cccc(CN2C[C@H](NS(C)(=O)=O)[C@@H]3OCCC[C@@H]32)n1 | -0.629 | -5.33 | -2.65 | 9.72 | 5.95 | -4.83 | -50 | 0.513 | 3.24 | -15.5 | 1.04 | -5 | -2.83
CCN(Cc1cccnc1)CC1CCCO1 (stereo not given) | -3.64 | 0 | 6.87 | -3.71 | -1.05 | -5.88 | -6.82 | 1.77 | 3.09 | -16.3 | 2.15 | 2.5 | -3.4
O=C(COc1ccccc1)N1C[C@@H](O)[C@H](N2CCCC2)C1 | 0.635 | 9.46 | -7.13 | 3.56 | -3.46 | 3.36 | -6.26 | 10.8 | 1.48 | -14.2 | -1.07 | 3.9 | -22
